Each structure is given as a SMILES string. Results filed as inconclusive are left out. The source made the active and inactive calls. Rule for the calls, unless noted: active = hit-call score of the fitted dose curve at least 0.9, where 1 is the maximum; inactive = score below 0.9.

Broadly, the AC50 is the concentration giving half of the maximal activity seen.

Sequence of Estrogen receptor (Homo sapiens) (P03372 whole entry, looked up): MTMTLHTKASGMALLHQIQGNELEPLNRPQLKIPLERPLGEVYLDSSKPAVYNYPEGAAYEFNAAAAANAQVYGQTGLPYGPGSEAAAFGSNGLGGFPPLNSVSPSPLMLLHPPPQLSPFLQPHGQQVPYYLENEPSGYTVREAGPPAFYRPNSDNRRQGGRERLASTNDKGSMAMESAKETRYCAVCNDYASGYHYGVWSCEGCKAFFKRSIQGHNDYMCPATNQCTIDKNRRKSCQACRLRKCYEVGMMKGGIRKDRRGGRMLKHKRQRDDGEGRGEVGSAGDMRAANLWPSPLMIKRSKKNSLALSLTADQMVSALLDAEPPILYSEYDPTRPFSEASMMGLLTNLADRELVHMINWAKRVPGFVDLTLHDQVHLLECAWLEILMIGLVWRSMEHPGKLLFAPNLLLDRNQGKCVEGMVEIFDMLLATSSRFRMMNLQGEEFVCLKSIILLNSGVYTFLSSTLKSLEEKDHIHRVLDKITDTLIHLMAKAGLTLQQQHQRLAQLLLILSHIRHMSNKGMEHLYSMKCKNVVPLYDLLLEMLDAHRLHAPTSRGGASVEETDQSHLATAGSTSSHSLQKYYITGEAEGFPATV

In one test the target is Estrogen receptor (Homo sapiens) (UniProt P03372). As to the kind of experiment: CCTE_Deisenroth_AIME_384WELL_LUC_Active: CCTE's 384-well Estrogen Receptor Transactivation Assay with AIME metabolic competence (ERTA luciferase; metabolism positive), Deisenroth Lab (AID 2284030; active = hit-call score of the fitted dose curve at least 0.9, where 1 is the maximum). The procedure:
(§1) CCTE_Deisenroth_AIME_384WELL (AIME metabolism assay) is a cell-based, single-readout assay that uses VM7Luc4E2, a human mammary gland/breast cell line, with measurements taken at 24 hour after chemical dosing in a 384-well plate.CCTE_Deisenroth_AIME_384WELL_LUC_Active is one of four assay components measured or calculated from the CCTE_Deisenroth_AIME_384WELL assay. It is designed to make measurements of luciferase induction, a form of inducible reporter, as detected with bioluminescence signals by luciferase-coupled ATP quantitation technology.CCTE_Deisenroth_AIME_384WELL_LUC_Active is a component of the CCTE_Deisenroth_AIME_384WELL assay that measures the effect of retroftting the VM7Luc ERTA assay with the Alginate Immobolization of Metabolic Enzymes (AIME) metabolism method. AIME is optimized to impart phase I hepatic metabolism using phenobarbital/beta-naphthoflavone induced hepatic S9 from male Sprague Dawley rats. Parent chemicals are incubated for 2 hours in the AIME assay prior to transfer to the VM7Luc ERTA assay plate. […] This endpoint evaluates reporter induction in metabolism positive mode. Using a type of inducible reporter in VM7Luc cells, gain-of-signal activity can be used to understand changes in the reporter gene as they relate to xenobiotic metabolism and the gene ESR1. This assay endpoint, CCTE_Deisenroth_AIME_384WELL_LUC_Active, was analyzed in the positive analysis fitting direction relative to 17beta-estradiol as the positive control in the ERTA assay. To generalize the intended target to other relatable targets, this assay endpoint is annotated to the nuclear receptor intended target family, where the subfamily is steroidal.
(§2) The AIME procedure consists of a preparative "pre-stamping" step using a barium chloride/poly-L-lysine (PLL) solution followed by "stamping" the lid in alginate-hepatic S9 (metabolism positive) or alginate-water (metabolism negative) to form microspheres. Once stamping is completed, the AIME lids are placed in duplicate microplates (metabolism positive or negative) containing chemical solutions and incubated for two hours to facilitate metabolic reactions. The conditioned medium, containing parent chemical or metabolites, is then transferred to the cell-based VM7Luc Estrogen Receptor Transactivation Assay (ERTA) for 24 hours. A typical experimental design tests a 10-point concentration series (0.002 - 200 uM) for 8 compounds (96-well format)1 or 32 compounds (384-well format)2 in single technical replicate. AIME assay controls include trans-stilbene (bioactivated control) and ethylparaben (bioinactivated control). ERTA assay plate controls include 17-beta estradiol (positive control) and DMSO (solvent control). Experiments typically comprise a minimum of four experimental replicates (n=4).
Consider `C(=C(c1ccccc1)c1ccccc1)c1ccccc1`, for which the AC50 is 4.42 µM (active).

Turning to `CCCCCCC(C)OC(=O)CCCCC(=O)OC(C)CCCCCC` (configuration not stated), the compound was called inactive.

In the case of `CC/C=C\CCOC(C)=O`, the call was inactive.

For the compound `CNC(=S)NC`, the compound was called inactive.

Tested on in the next test: not listed separately
In words: CCTE_Shafer_MEA_dev_per_burst_spike_percent: CCTE's Neural Network Formation Assay for Percent of Spikes in a Burst, Shafer Lab (AID 2284032).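 For AC50: fitted as a decrease in burst spike percentage below DMSO baseline.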 Put shortly: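 Rat primary cortical neurons on 16-electrode MEA wells, dosed from plating day 0 for 12 days with renewal on DIV 5 and 9; spikes-in-bursts percentage averaged over bursting electrodes, collapsed as AUC across days 5, 7, 9, 12; loss direction versus DMSO.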
On to `C=CC(=O)OCC(F)(F)C(F)(F)C(F)(F)C(F)(F)COC(=O)C=C`, for which the AC50 was 4.76 µM (active).

With `O=C(O)C(F)(F)C(F)(F)C(F)(F)F`, the compound was classed as inactive.

`CC(C)(C)C(=O)CC(=O)C(F)(F)C(F)(F)C(F)(F)F`: the AC50 was 23.5 µM (active).

With `FC(F)(F)C(F)(F)CNCC(F)(F)C(F)(F)F`, the compound was classed as inactive.

On to `Cc1ccc(S(=O)(=O)OCC(F)(F)C(F)(F)C(F)(F)C(F)(F)C(F)(F)C(F)F)cc1`, for which the result was inactive.

On to `O=S(=O)(OCC(F)F)C(F)(F)F`, for which the compound was called inactive.

Take `OCC(F)(F)C(F)(F)C(F)(F)F`: the call was inactive.

`CC(CCl)OP(=O)(OC(C)CCl)OC(C)CCl` (configuration not stated): the outcome was inactive.

In the case of `FC(F)(F)C(F)(F)C(F)(F)C(F)(F)C(F)(F)CCI`, the AC50 is 22.2 µM (active).

As to `O=C(O)C(F)(F)C(F)(F)C(F)(F)C(F)(F)C(F)(F)C(F)(F)C(F)(F)C(F)(F)Cl`, the outcome was inactive.

With `O=C(O)C=C(C(F)(F)F)C(F)(F)F`, the result was inactive.

On to `O=S(=O)(OCCOC(F)(F)F)C(F)(F)F`, for which the result was inactive.

Turning to `OCC(F)(F)C(F)(F)C(F)(F)C(F)F`, the compound was called inactive.

In the case of `OC[C@@H](O)[C@@H](O)[C@H](O)[C@@H](O)CO`, the compound was classed as inactive.

`OCC(F)(F)C(F)(F)C(F)(F)C(F)(F)C(F)(F)C(F)F`: the compound was called inactive.

On to `N=C(N)C(F)(F)C(F)(F)C(F)(F)C(F)(F)C(F)(F)C(F)(F)C(F)(F)F`, for which the outcome was inactive.

`O=C(O)C(F)(F)C(F)(F)C(F)(F)C(F)(F)C(F)(F)C(F)(F)C(F)(F)C(F)(F)C(F)(F)C(F)F`: the compound was classed as inactive.

For the compound `O=P(O)(O)OCCC(F)(F)C(F)(F)C(F)(F)C(F)(F)C(F)(F)C(F)(F)F`, the compound was classed as inactive.

For `NC(=O)C(F)(F)C(F)(F)C(F)(F)C(F)(F)F`, the call was inactive.

Take `O=C(O)C(F)(F)C(F)(F)C(F)F`: the compound was classed as inactive.

Regarding `OCCCC(F)(F)C(F)(F)C(F)(F)F`, the compound was called inactive.

Turning to `COC(=O)CCC(F)(F)C(F)(F)C(F)(F)C(F)(F)F`, the call was inactive.

For `FC(F)(F)C(F)(F)C(F)(F)C(F)(F)C(F)(F)C(F)(F)CC1CO1` (configuration not stated), the result was inactive.

For a further test, the target named is Estrogen receptor (Homo sapiens) (UniProt P03372). In words: CCTE_Deisenroth_AIME_384WELL_LUC_Inactive: CCTE's 384-well Estrogen Receptor Transactivation Assay without AIME metabolic competence (ERTA luciferase; metabolism negative), Deisenroth Lab (AID 2284038; active = hit-call score of the fitted dose curve at least 0.9, where 1 is the maximum;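 note: VM7Luc4E2 breast cells given medium preincubated 2 h with S9-free microspheres; hits raise estrogen receptor luciferase signal so potencies reflect agonists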). The method, then:
as §1, with “384-well plate.CCTE_Deisenroth_AIME_384WELL_LUC_Inactive” for “384-well plate.CCTE_Deisenroth_AIME_384WELL_LUC_Active”, “quantitation technology.CCTE_Deisenroth_AIME_384WELL_LUC_Inactive” for “quantitation technology.CCTE_Deisenroth_AIME_384WELL_LUC_Active”, “metabolism negative” for “metabolism positive”, “endpoint, CCTE_Deisenroth_AIME_384WELL_LUC_Inactive,” for “endpoint, CCTE_Deisenroth_AIME_384WELL_LUC_Active,”
The AIME procedure consists of a preparative "pre-stamping" step using a barium chloride/poly-L-lysine (PLL) solution followed by "stamping" the lid in alginate-hepatic S9 (metabolism positive) or alginate-water (metabolism negative) to form microspheres. […]
Consider `C(=C(c1ccccc1)c1ccccc1)c1ccccc1`, for which the AC50 was 9.48 µM (active).

As to `CCCCCCC(C)OC(=O)CCCCC(=O)OC(C)CCCCCC` (configuration not stated), the compound was called inactive.

On to `CNC(=S)NC`, for which the outcome was inactive.

Tested on in a further test: not listed separately
As to the kind of experiment: CCTE_Deisenroth_AIME_384WELL_CTox_Inactive: Cytotoxicity Assessment (CTOX) in CCTE's 384-well Estrogen Receptor Transactivation Assay without AIME metabolic competence (metabolism negative), Deisenroth Lab (AID 2284039; active = hit-call score of the fitted dose curve at least 0.9, where 1 is the maximum;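 note: cell viability via live-cell protease substrate cleaved to fluorescent probe; cells exposed 24 h to medium preincubated 2 h with alginate-water beads without S9; loss of fluorescence signal means loss of viability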). The procedure: CCTE_Deisenroth_AIME_384WELL (AIME metabolism assay) is a cell-based, single-readout assay that uses VM7Luc4E2, a human mammary gland/breast cell line, with measurements taken at 24 hour after chemical dosing in a 384-well plate.CCTE_Deisenroth_AIME_384WELL_CTox_Inactive is one of four assay components measured or calculated from the CCTE_Deisenroth_AIME_384WELL assay. It is designed to make measurements of a protease substrate, a type of viability indicator, as detected with substrate cleavage to a fluorescent probe in living cells.CCTE_Deisenroth_AIME_384WELL_CTox_Inactive is a component of the CCTE_Deisenroth_AIME_384WELL assay that measures the effect of retroftting the VM7Luc ERTA assay with the Alginate Immobolization of Metabolic Enzymes (AIME) metabolism method. AIME is optimized to impart phase I hepatic metabolism using phenobarbital/beta-naphthoflavone induced hepatic S9 from male Sprague Dawley rats. Parent chemicals are incubated for 2 hours in the AIME assay prior to transfer to the VM7Luc ERTA assay plate. […] This endpoint evaluates cytotoxicity in metabolism negative mode. Using a type of flourescent probe in VM7Luc cells, loss-of-signal activity can be used to understand loss of viability. This assay endpoint, CCTE_Deisenroth_AIME_384WELL_CTox_Inactive, was analyzed with bidirectional fitting in the ERTA assay.
as §2
In the case of `C(=C(c1ccccc1)c1ccccc1)c1ccccc1`, the call was inactive.

For the compound `CCCCCCC(C)OC(=O)CCCCC(=O)OC(C)CCCCCC` (configuration not stated), the result was inactive.

In the case of `CC/C=C\CCOC(C)=O`, the compound was called inactive.

For the compound `CCN(Cc1cccc(S(=O)(=O)O)c1)c1ccc(C(=C2C=CC(=[N+](CC)Cc3cccc(S(=O)(=O)O)c3)C=C2)c2ccc(O)cc2S(=O)(=O)[O-])cc1`, the AC50 is 100 µM (active).

With `CNC(=S)NC`, the compound was classed as inactive.

Tested on in the next test: not listed separately
As to the kind of experiment: CCTE_Shafer_MEA_dev_active_electrodes_number: CCTE's Neural Network Formation Assay for Number of Active Electrodes, Shafer Lab (AID 2284040; active = hit-call score of the fitted dose curve at least 0.9, where 1 is the maximum;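 for AC50: potency for loss of active electrodes versus DMSO so lower counts are hits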). Put shortly:
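Rat cortical primary cultures, 1.5 x 10^5 cells/well, PEI-coated MEA, laminin drop. Continuous exposure DIV 0–12; full media/compound change DIV 5, 9. Readout: electrodes with mean firing ≥5 spikes/min; AUC across days; loss vs DMSO.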
For `C=CC(=O)OCC(F)(F)C(F)(F)C(F)(F)C(F)(F)COC(=O)C=C`, the AC50 was 4.2 µM (active).

As to `O=C(O)C(F)(F)C(F)(F)C(F)(F)F`, the result was inactive.

The values above are taken from PubChem BioAssay (EPA / NIEHS).
